# Measurements as given in ChEMBL document CHEMBL3988442, “University of Dundee, Small-Polar-MMV Screening Library” (2021).
# Among all 48,000 compounds or so, about 13,000 (27%) showed an effect of 50% or more. The list shows a part of the results.
# Test system: Wolbachia pipientis
# Assay: Anti-Wolbachia Cell-Based Screen
# Assay type: functional
# Set-up: scale not given: in the data most compounds retested in dose-response had high values
# Details: 5 µM
row,SMILES,Percent Effect [%]
1,O=C(c1cccnc1-n1cncn1)N1CCc2ccccc2C1,12.03
2,O=C(NCc1ccccn1)[C@]12COC[C@H]1CN(Cc1cccnc1)C2.O=C(O)C(F)(F)F.O=C(O)C(F)(F)F.O=C(O)C(F)(F)F,99.25
3,CN1CCN(C)C2(CCN(Cc3ccsc3)CC2)C1=O.O=C(O)C(F)(F)F,105.2
4,CN1CCCc2sc(C(=O)NCc3cccnc3)nc21,-7.154
5,O=C(CCN1C(=O)CCC1=O)Nc1cnn(-c2ccccc2Cl)c1,-6.016
6,Cc1ccc(O[C@@H]2C[C@H]3CN(C(=O)c4cnccn4)CCN3C2)cc1.O=C(O)C(F)(F)F,-2.389
7,CN1CC[C@@H]2[C@@H](CO[C@H]2CNC(=O)c2nccn2C)C1.O=C(O)C(F)(F)F,-30.91
8,COc1nc2ccccc2cc1CN1CCC(CNS(C)(=O)=O)C1 (stereo not drawn),-1.226
9,CN(C)S(=O)(=O)N1CCC2(CC1)CC(Oc1ccccn1)CO2.O=C(O)C(F)(F)F (stereo not drawn),-11.89
10,CC(C)c1nnsc1CN1CCc2[nH]nc(-c3ccc(Cl)cc3)c2C1,-32.01
11,c1nc2n(n1)CC(NCc1nc(-c3ccsc3)no1)CC2 (stereo not drawn),-6.7
12,CCCC(=O)N1CCCCC1c1nc(N(C)C)ncc1-c1cc(C)no1 (stereo not drawn),132.6
13,Cc1noc(CNc2ccc(C(=O)N3CCCC(C)C3)cc2C)n1 (stereo not drawn),71.8
14,NC(=O)N1CCC2(CCN(C(=O)c3cccnc3)CC2)C1.O=C(O)C(F)(F)F,118.8
15,CN(C)C(=O)C1CCCN1CCCNC(=O)c1ccccc1F (stereo not drawn),12.21
16,O=C(NCC1CCSCC1)N(CCCO)C1CCc2ccccc21 (stereo not drawn),6.335
17,Cc1nncn1CCNC(=O)C(C)(C)c1cccc(C(F)(F)F)c1,2.023
18,Cc1nn(C)c(C)c1OCC(=O)N1CCCC1,-17.38
19,CNC(=O)COc1cccc(CNC(=O)c2c(C)noc2C(C)C)c1,111.4
20,O=C(NCC(F)(F)F)c1coc(COc2cccc(F)c2)n1,-8.912
21,CCC1CN(C(=O)c2cc(C(C)=O)c(C)[nH]c2=O)CCN1C(C)C (stereo not drawn),0.5617
22,Cn1ccnc1SCCNC(=O)Cn1cnc2ccccc2c1=O,4.017
23,Cc1nc2[nH]cc(C(=O)N3CCCCC3c3ccc(F)cc3)c(=O)n2n1 (stereo not drawn),-1.637
